# FAK blocker = FAK kinase inhibitors, primary screen, biochemical | biochemical FAK kinase activity assay | inhibition, %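 (tested at 7 µM)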 | 0.84% of 97,000 active | AID 727, 2007; in the data active means inhibition above about 19%;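 further: 0% = DMSO and 100% = reference compound high control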
# D1 allo mod = D1 CRE-luciferase signal change, two-sided – cell-based, HEK293 D1, dopamine EC30, D1 allosteric modulator project, primary screen. D(1A) dopamine receptor (Homo sapiens), P21728. dopamine EC30 potentiation; actives deviate in either direction. B-score at 10 µM. 5.9% of 58,000 active. AID 641, 2007;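 active means luminescence count or its row- and column-corrected plate score outside the 99.7% band of the plate's sample wells, on either side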
# CD11b adhes enh = enhancers of CD11b/CD18 adhesion to fibrinogen, primary screen, K562 cells, luminescence; 0.07% of 93,000 active; Integrin beta-2 (Homo sapiens) + Integrin alpha-M (Homo sapiens), P05107+P11215; activation, % at 10 µM; AID 1499, 2009; ATPlite luminescence;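 active means 10 µM primary screen giving 50% or more activity, confirmed by 40% or more on retest at that dose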
# PTK2B oligo ant = antagonists of Pyk2 self-association, primary screen, Q293 cells, FERM NanoBiT luminescence, HTS | stronger effect = lower value | z-score (the deposit names both 25 µM and 10 µM) | 0.83% of 99,000 active;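 active means Z-score of -3 or lower, scaled per plate to the spread of control and sample wells; inactive means z-score above -3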;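 further: negative z-score means lost luminescence so less FERM oligomerization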
# Target sequence (Q14289 whole entry, looked up): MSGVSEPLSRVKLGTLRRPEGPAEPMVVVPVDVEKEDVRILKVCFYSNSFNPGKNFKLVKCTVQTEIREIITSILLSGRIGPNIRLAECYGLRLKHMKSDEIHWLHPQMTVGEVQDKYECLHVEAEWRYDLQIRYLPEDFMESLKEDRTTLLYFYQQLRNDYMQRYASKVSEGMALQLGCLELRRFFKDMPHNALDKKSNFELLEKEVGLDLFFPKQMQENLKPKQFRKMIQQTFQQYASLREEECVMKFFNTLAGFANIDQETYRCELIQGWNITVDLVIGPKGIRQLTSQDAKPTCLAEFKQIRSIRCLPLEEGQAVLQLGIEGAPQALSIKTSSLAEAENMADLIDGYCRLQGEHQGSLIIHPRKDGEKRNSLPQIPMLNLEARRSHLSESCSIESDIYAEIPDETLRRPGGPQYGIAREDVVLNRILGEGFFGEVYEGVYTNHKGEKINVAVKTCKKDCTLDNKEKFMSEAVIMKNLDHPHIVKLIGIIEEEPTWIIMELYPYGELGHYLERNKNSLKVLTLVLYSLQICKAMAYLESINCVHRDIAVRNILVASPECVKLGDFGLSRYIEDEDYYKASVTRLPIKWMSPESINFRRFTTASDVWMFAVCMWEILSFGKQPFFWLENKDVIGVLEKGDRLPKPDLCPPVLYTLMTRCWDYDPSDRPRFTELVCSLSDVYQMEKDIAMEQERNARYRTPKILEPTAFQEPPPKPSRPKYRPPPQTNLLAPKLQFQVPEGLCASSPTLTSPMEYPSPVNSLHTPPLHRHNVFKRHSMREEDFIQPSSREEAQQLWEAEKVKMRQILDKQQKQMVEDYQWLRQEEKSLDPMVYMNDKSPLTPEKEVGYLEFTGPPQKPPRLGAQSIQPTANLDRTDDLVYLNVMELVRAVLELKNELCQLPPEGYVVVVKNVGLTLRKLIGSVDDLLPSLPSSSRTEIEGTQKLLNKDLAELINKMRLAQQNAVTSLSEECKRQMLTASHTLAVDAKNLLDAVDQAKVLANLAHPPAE
# DAT uptake mod = changed hDAT dopamine uptake under cocaine IC80, either direction, primary screen, cocaine antagonist project, cell-based, LLC-PK1 hDAT, [14C]-dopamine uptake, MLSMR. B-score at 10 µM. LLC-PK1 hDAT cells, [14C]-dopamine uptake with cocaine IC80; actives deviate in either direction. 1.3% of 110,000 active. AID 449768, 2010;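 active means Z score or B-score, a plate-position-corrected score, falls beyond the plate's 99.7% confidence bounds, in either direction; inactive means both scores lie inside the 99.7% bounds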;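 further: scored against the spread of the other compound wells on the same plate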
# CD11b adhes inh = inhibitors of CD11b/CD18 adhesion to fibrinogen, primary screen, K562 cells, luminescence | 0.54% of 93,000 active | ATPlite luminescence; Mn2+ added to activate the integrin | inhibition, % at 10 µM | AID 1497, 2009 | Integrin beta-2 (Homo sapiens) + Integrin alpha-M (Homo sapiens), P05107+P11215;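 active means primary inhibition of 50% or more at 10 µM, then 40% or more on retest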
# An asterisk follows results filed as active; nt = not tested or not shown. This is one part of a sample in which hits are shown more often than they occur.
SMILES,FAK blocker,D1 allo mod,CD11b adhes enh,PTK2B oligo ant,DAT uptake mod,CD11b adhes inh
Cc1ccc(N=C2NC(=O)S/C2=C\c2ccco2)cc1,nt,nt,14.1,nt,nt,9.8
Nc1nonc1C(=O)NCCNCc1cc(Br)ccc1OCc1ccccc1F,7.2,-3.3*,2.1,0.69,0.0982,-10.6
COc1ccc(C2C(C#N)=C(N)Oc3c2c(C)nn3-c2ccccc2)cc1Cn1nc(C)c([N+](=O)[O-])c1C (configuration not stated),5.7,nt,50.9*,-1.31,-0.493,10.6
CCCOC(=O)C1=C(C)NC2=C(C(=O)CCC2)C1c1cccs1 (configuration not stated),12.7,nt,-0.3,-2.68,-0.31,-2.1
COc1ccc(SCc2noc(C(=O)NC(C)C)c2C(=O)O)cc1,1.9,nt,nt,nt,0.631,nt
CCCn1c(C)nc2c(c1=O)c1nc3ccccc3nc1n2CCc1ccccc1,-2.7,-0.166,nt,nt,nt,nt
CN1c2ccccc2C(C)(C)C12C=Cc1cc(O)ccc1O2 (configuration not stated),-0.3,-1.56,nt,-1.03,1.5,nt
O=C(NCc1cccnc1)NC1(C(F)(F)F)Oc2ccc(Cl)cc2O1 (configuration not stated),-1.1,nt,2.2,nt,-7.42*,-49.9
COc1ccc(C2CC(c3ccccc3)Nc3nc(NC(=O)c4cccs4)nn32)cc1 (configuration not stated),1.3,0.757,-1.2,-3.54*,1.61,30.3
O=C(COc1ccc(S(=O)(=O)N2CCc3ccccc32)cc1Cl)NCc1ccccn1,0.3,0.282,-2.5,0.38,2.23*,8.7
CCOC(=O)Cc1ccc(NC(=O)c2ccc(C(C)(C)C)cc2)cc1,-1.2,nt,-5.9,1.68,-0.331,97.9*
COc1ccc(-c2n[nH]c(C)c2-c2ccc(Cl)cc2)c(O)c1,9.4,nt,nt,-1.07,0.255,nt
COC/C=C/C1=CC2=CC(=O)C(C)(OC(=O)c3cnc4ccccc4n3)C(=O)C2=CO1 (configuration not stated),nt,nt,nt,nt,-0.232,nt
N#C/C(=C\c1ccc(Oc2ccc(C(F)(F)F)cc2[N+](=O)[O-])cc1)c1nc2ccccc2[nH]1,0.9,nt,82.4*,0.36,-0.45,2.7
COc1cccc(C(c2nnnn2Cc2ccccc2)N2CCN(C3CCCC3)CC2)c1OC (configuration not stated),-2.6,-3.55*,1.4,-1.2,-0.774,7.6
CCOc1cccc2cc(C(=O)Nc3ccccc3-c3ccccc3)c(=O)oc12,nt,nt,nt,0.75,nt,nt
Cc1cc(C)c2cc(CN(CCN3CCCC3)C(=O)Nc3ccc(F)cc3)c(=O)[nH]c2c1,-7.2,-3.09*,1.5,2.78,0.56,42.4
O=C(NCCCn1ccnc1)c1cccc(S(=O)(=O)N2CCCCCC2)c1,-1.0,nt,-3.4,1.24,nt,-26.2
O=C(Nc1nc2cc3c(cc2s1)OCO3)C1=COCCO1,nt,-8.33*,nt,nt,-1.06,nt
CC(C)C(=O)NC(c1ccco1)c1ccc2cccnc2c1O (configuration not stated),-0.1,-0.734,-3.2,0.77,-0.805,-1.5
CCCCCOC(=O)c1cc(=O)[nH]c2ccccc12,7.8,nt,-2.0,-3.54*,9.75e-05,10.5
CCOC(=O)c1cnn(-c2ncnc3c2oc2ccccc23)c1N,nt,-3.71*,2.3,0.71,0.0469,-5.7
O=C1CCCN1c1ccc(S(=O)(=O)NCCOc2ccccc2)cc1,-1.1,nt,nt,1.26,-0.457,nt
C=CCN1CCN(c2ccncc2S(=O)(=O)N2CCOCC2)CC1,-0.9,nt,-1.1,-0.14,0.289,-3.5
Cc1ccc(N2C(=O)c3ccccc3C2Nc2ccccc2F)nc1 (configuration not stated),-1.6,0.735,-1.9,nt,-0.912,-5.0
SMILES,FAK blocker,D1 allo mod,CD11b adhes enh,PTK2B oligo ant,DAT uptake mod,CD11b adhes inh
Cc1c(C(=O)N2CCCc3ccccc32)oc2ccc(S(=O)(=O)N3CCOCC3)cc12,-6.8,0.105,-2.4,-1.88,1.29,-15.8
O=C(COC(=O)c1c2c(nc3ccccc13)CCCCC2)c1ccc(Cl)s1,nt,nt,1.9,nt,nt,1.3
COc1ccc(C)cc1NC(=O)CNC(=O)Cn1ccc2ccccc2c1=O,9.3,0.278,nt,0.09,-8.99*,nt
COc1ccc(C2NC(=O)C(C)S2)cc1 (configuration not stated),-1.7,nt,-1.8,-0.04,-0.487,2.4
Cc1ccc(OCc2nn3c(-c4ccco4)nnc3s2)cc1,6.3,-0.0787,-1.5,1.13,-0.271,1.9
CC1=CC(C)(C)N(S(=O)(=O)c2ccc(C)cc2)c2ccccc21,0.1,nt,-4.7,-0.82,-0.88,51.9*
O=S(=O)(/C=C/c1ccccc1)Oc1ccccc1,-1.1,nt,-1.0,0.01,-0.155,-18.7
Clc1ccccc1-c1nnc2sc(-c3ccncc3)nn12,3.6,4.1,-1.6,nt,-0.807,10.1
CC(C)(C)NC(=O)c1cc([N+](=O)[O-])ccc1N1CCCCC1,nt,nt,-3.4,nt,nt,-3.9
CC(=O)c1ccc(Nc2nc(NCCO)nc(OC(C(F)(F)F)C(F)(F)F)n2)cc1,1.1,nt,nt,-3.27*,-6.33*,nt
C=CCSc1nnc(-c2cc3c(-c4ccccc4)nn(C)c3s2)n1C,-4.1,nt,nt,0.25,1.23,nt
Cn1nc(OC(=O)Nc2ccc(Cl)cc2)cc1C(F)(F)F,-0.8,nt,-4.3,nt,-2.91*,-1.4
O=C(Nc1nccs1)c1cc2c(s1)CCCCC2,10.2,nt,-4.6,-0.96,4.31*,72.3*
O=C(Nc1ccc(-c2cn3ccsc3n2)cc1)c1ccc(F)c(S(=O)(=O)N2CCOCC2)c1,-0.2,nt,-0.8,-3.68*,-0.162,-23.3
O=C(c1ccc(Cl)cc1)N1CCN(c2nc(N3CCCCC3)nc(N3CCCCC3)n2)CC1,nt,1.67,nt,nt,nt,nt
Cc1nn(Cc2ccccc2)c(Cl)c1C(=O)OCc1nnc(-c2ccc(Cl)cc2)o1,1.5,0.296,-2.8,0.82,2.62*,24.7
CCOc1ccc(OCC)c(NC(=O)CN(c2ccc(C)cc2)S(=O)(=O)c2c(C)noc2C)c1,2.3,4.65*,-1.6,-1.06,-0.382,-2.4
COCCn1c(CN2CCN(c3cccc(Cl)c3)CC2)nc2c1c(=O)n(C)c(=O)n2C,-3.2,-3.54*,-2.6,nt,-0.0719,32.3
CCCCC(=O)Nc1cc(NC(=O)CCCC)cc(C(=O)O)c1,-1.2,-4.18*,4.9,0.39,-0.0427,-2.3
CCn1c(=O)n(CCOC)c(=O)c2c3c(sc21)CCCC3,0.5,6.31*,nt,-0.08,-0.564,nt
C/C(=N\NC(=O)c1ccc(Br)cc1)C1C(=O)c2ccccc2C1=O,1.1,nt,-7.0,-2.7,-1.38,96.8*
COc1cc(OC)c2c(-c3ccccc3)cc(=O)oc2c1C(CC(=O)N1CCCC1)c1ccc2c(c1)OCO2 (configuration not stated),nt,nt,nt,nt,2.09*,nt
Cc1nc2ccccc2n1CCc1nc2c3ccccc3nc(SCC(=O)NCc3ccco3)n2n1,15.7,0.187,6.6,0.08,0.16,15.7
COc1ccc(-c2csc(C)n2)cc1OC,-1.9,nt,-0.4,0.34,1.26,-24.6
